This is a sample that favours compounds with a hit; in the whole collection about 3.3% have one here.
eIF4E 4G PPI: inhibitors of eIF4E and eIF4G interaction in translation initiation. 0.37% of 220,000 active. P63073+Q04637. inhibition, % at 21.7 µM. TR-FRET eIF4E-eIF4GI(517-606) binding, 2 h;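 also: 0% = full FRET control wells and 100% = background wells lacking eIF4GI fragment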
Mcl1 Noxa PPI: Mcl-1/Noxa interaction inhibition. TR-FRET Mcl-1/Noxa peptide binding, 2 h. 1.5% of 220,000 active. inhibition, % at 21.7 µM. AID 1022. Q07820;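 active = compounds that cut the protein-peptide binding signal by more than 50% relative to plate controls in a single-dose test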;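 also: His-tagged Mcl-1 with rhodamine Noxa BH3 peptide and terbium anti-His antibody; 0% = Mcl-1 plus Noxa peptide wells and 100% = peptide-only wells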
Mcl-1 Bim block: human Bim-Mcl-1 interaction inhibition | inhibition, % at 10 µM | Bead-based flow cytometry, Bim peptide-Mcl-1 binding | 0.1% of 190,000 active; in the data active = inhibition above about 40%;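 also: 0% = no compound tracer wells and 100% = peptide blocker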
Mcl1-Bid inh: Mcl-1/Bid interaction inhibition; 0.97% of 220,000 active; Q07820; TR-FRET Mcl-1/Bid-Dy647 peptide binding, 1536-well; AID 1021; inhibition, % at 21.7 µM;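 active = compounds that cut the binding signal by more than half at the single screening dose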;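 also: His-tagged Mcl-1 with europium anti-His antibody binding Bid BH3 peptide; 0% = Mcl-1 plus peptide wells and 100% = peptide-only wells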
14-3-3 Bad PPI: disrupts binding of bovine 14-3-3 zeta to phospho-Bad peptide; AID 781; P63103; TR-FRET 14-3-3zeta/Dy647-pBad peptide displacement, 1 h; 0.71% of 220,000 active; inhibition, % at 21.7 µM;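 active = inhibition above about 70%, limit read from the data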;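 also: 0% = full 14-3-3 plus peptide FRET controls and 100% = background without 14-3-3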
NCF1 inh: blocks human p47phox regulatory protein of NADPH oxidases. AID 1274. 0.53% of 220,000 active. P14598. inhibition, % at 24.7 µM. p47phox/p22phox peptide binding, fluorescence polarization, 2 h;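 also: 0% = p47phox with labelled peptide and 100% = labelled peptide alone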
Target sequence (P14598 whole entry, looked up): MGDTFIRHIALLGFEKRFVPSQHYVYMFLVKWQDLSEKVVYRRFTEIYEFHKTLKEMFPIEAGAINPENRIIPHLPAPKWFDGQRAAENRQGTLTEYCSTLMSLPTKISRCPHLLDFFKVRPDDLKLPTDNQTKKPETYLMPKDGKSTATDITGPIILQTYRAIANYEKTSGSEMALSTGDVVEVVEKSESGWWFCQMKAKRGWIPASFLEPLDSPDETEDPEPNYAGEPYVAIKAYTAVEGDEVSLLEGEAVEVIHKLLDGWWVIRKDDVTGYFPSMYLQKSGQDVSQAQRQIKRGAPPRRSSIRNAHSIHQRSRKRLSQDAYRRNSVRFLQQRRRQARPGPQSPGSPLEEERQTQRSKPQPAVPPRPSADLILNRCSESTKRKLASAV
* hit, by the source's call; . = no result given; ! = not confirmed by another sample; [ ] = remark or other dose.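 The calls were made as follows, unless noted: active = inhibition above about 30% (limit read from the data); inactive = the rest.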

SMILES	eIF4E 4G PPI	Mcl1 Noxa PPI	Mcl-1 Bim block	Mcl1-Bid inh	14-3-3 Bad PPI	NCF1 inh
CCN(CC)c1nc(N)nc(N(c2ccccc2)c2ccccc2)n1	0	-4	79*	-4	0	-17
O=[N+]([O-])c1ccc(N/N=C/c2c[nH]c3ccccc23)cc1	4	.	0	-53	-13	-88
CC(C)Nc1nc(NC(C)C)nc(Oc2ccc(=O)n(C)n2)n1	-1	0	-4	-22	-14	-4
CC(C)n1c(O)c(/C=C2\C=NN=C2c2ccccc2)sc1=S	-4	66*	.	-10	-5	-3
Cc1cccc(-c2c3c(=O)n(C)c(=O)n(C)c3cn2C2CCCCC2)c1	1	5	-1	-80	-6	-19
COc1ccc(C)c2sc(=NC(=O)c3ccc(C(C)=O)cc3)n(C)c12	7	-3	.	12	7	-1
CC(=O)Oc1ccc2c(=O)c(/C=N/c3cc(=O)[nH]c(=S)[nH]3)coc2c1	-1	23	.	-36	0	-10
O=C(CCc1c[nH]c2ccccc12)N1CCN(c2ccc(O)cc2)CC1	1	3	-1	-33	-5	-5
COc1cc2[nH]c(=O)c(C(=O)NCCCN3CCOCC3)c(O)c2cc1OC	-1	68*	-3	12	-5	10
Cc1ccccc1OCc1n(CC(=O)OC2CC(C)CCC2C(C)C)c2ccccc2[n+]1C (centres undefined)	4	-10	-4	-2	-12	39*!
C=CCN=C1SC(C)(C)C(=O)N1S(=O)(=O)c1ccc(C)cc1	1	7	1	-22	95*	-4
CCOC(=O)C1CCCN(c2ccc(NC(=O)c3snc4c(=O)[nH]c(C)nc34)cc2)C1 (centres undefined)	-8	84*	0	2	1	-4
CO/N=C\c1cc(C(=O)c2ccc(Cl)cc2Cl)cn1C	0	-7	2	-2	-5	0
O=[N+]([O-])c1cccc(N=Cc2sc3ccccc3c2O)c1	21	59*	0	38	84*	21
CCCCN1C(=O)c2ccc(C(=O)NCCN3C(=O)S/C(=C\c4cccnc4)C3=O)cc2C1=O	4	16	-2	-6	-4	0
Cc1ccc(C)c(OCC(=O)N/N=C\c2cccn2C)c1	-2	44	0	-17	-15	4
O=C(c1ccc2c(Cl)c3c(nc2c1)CCCC3)N1CCN(c2ccc(F)cc2)CC1	-4	4	-4	6	9	11
CC(=O)NC(=S)Nc1ccc(S(=O)(=O)Nc2ncccn2)cc1	3	-1	.	-22	-2	-2
Cc1cnc(C(=O)OCC(=O)Nc2oc(-c3ccccc3)c(-c3ccccc3)c2C#N)cn1	-2	54*	0	1	0	-8
Fc1ccc(CSc2nncn2NCc2ccc3c(c2)OCO3)cc1	5	19	-4	-31	3	103*
COc1ccc(/C=N/NC(=O)c2c(C)nc3ccccn23)cc1[N+](=O)[O-]	8	5	.	0	-4	-7
COc1cc2c(cc1OC)C(c1ccc(-c3cc(Cl)ccc3Cl)o1)=NCC2	4	12	0	18	39	51*
CCN(CC)CCCOc1nc(C)nc2c1oc1ccccc12	-8	23	0	-9	77*	-5
Cc1n[nH]c(=O)nc1NCc1ccco1	74*	14	0	-25	3	-9
Cc1nn(-c2ccccc2)c2c1C(c1ccncc1)C(C#N)=C(N)O2 (centres undefined)	4	16	0	-32	8	-4
SMILES	eIF4E 4G PPI	Mcl1 Noxa PPI	Mcl-1 Bim block	Mcl1-Bid inh	14-3-3 Bad PPI	NCF1 inh
CCn1cc(C(=O)NCc2cccs2)c(=O)c2cc(S(=O)(=O)N3CCOCC3)ccc21	-3	20	.	51*	11	-8
CN(C1=C(NC(=O)c2ccc(Cl)cc2)C(=O)c2ccccc2C1=O)c1ccccc1	10	19	-6	-54	-1	9
FC(F)(F)c1cccc(NC(=S)N(CCCN2CCCC2)Cc2cccn2Cc2ccc(Cl)cc2)c1	1	6	-4	-37	12	35*
COCCN(C(=O)c1ccccc1OC1CCN(S(C)(=O)=O)CC1)C(C)C	0	3	0	-4	-4	10
O=C(NCc1ccco1)c1cc2ccc(O)cc2oc1=O	.	56*	0	-75	.	-35
C/C(CC(=O)Nc1c(C)cc(C)cc1C)=N\NC(=O)c1cnccn1	1	8	-5	7	-9	-3
N#Cc1ccc(-c2cccs2)nc1SCc1cccnc1	-6	0	.	-2	-5	-14
O=C1ON=C(c2ccccc2)/C1=C/c1ccc(OS(=O)(=O)c2ccccc2)cc1	5	72*	-7	18	49	3
O=C(OCCOc1ccccc1)c1n[nH]c2ccccc12	3	-3	.	1	-3	-15
Cc1[nH]ccc(=O)c1OCc1ccccc1	-7	7	-8	-17	4	59*
O=C(Nc1ccc2oc(-c3cccnc3)nc2c1)c1ccc([N+](=O)[O-])o1	10	67*	0	61*	65	11
COc1ccc(O)c(/C=N/NC(=O)c2cc(=O)[nH]c3ccccc23)c1	1	-33	.	-93	-9	-7
Cc1ccc(CNC(=O)c2cc3c(C)nc4ccccc4c3o2)cc1	0	-58	7	27	26	9
CCCS(=O)(=O)N1CCCC(C(=O)NC2CCCCC2)C1 (centres undefined)	-7	-9	1	-3	-13	-8
Cc1ccc(NC(=S)NC2CC3CCC(C2)N3Cc2ccco2)c(C)c1 (centres undefined)	-7	2	-4	-39	-1	37*
Cc1nc(N2CCOCC2)c2oc3ccccc3c2n1	1	9	-3	-1	5	-6
O=C(Nc1nc2ccccc2[nH]1)C1CCCC1	-3	6	1	-7	-8	-6
Cc1ccc(C(=O)N2CCCC(c3ccc(Cl)cc3)=N2)cc1	6	11	1	15	-10	-8
CCNc1nc(C23CC4CC(CC(C4)C2)C3)cs1	1	17	0	-18	-4	3
COc1ccc(C2=NN(c3nc(-c4ccccc4)c(CC(=O)O)s3)C(c3ccco3)C2)cc1 (centres undefined)	3	85*	0	-125	-22	-134
CCOC(=O)CSc1nnc(-c2cc(OC)c(OC)c(OC)c2)o1	1	4	0	-34	1	4
CCSc1ncc(Cl)c(C(=O)Nc2sc3c(c2C(=O)NCc2cccnc2)CCCC3)n1	-11	27	44*	59*	58	7
CCCCCn1c(N)c(-c2nc3ccccc3o2)c2c([N+](=O)[O-])nn(CC)c(=O)c21	7	97*	2	60*	34	8
Cc1cc(C)c(OCC(=O)Nc2ccccc2N2CCOCC2)c(C)c1	5	-3	-1	-29	-9	41*
COc1ccc2c(c1O)-c1ccccc1CCN(C)C2	0	-4	-2	-3	-1	1
